Our source for the activity change, negative = inhibition values is PubChem BioAssay AID2098 (Broad Institute, 2009).

Hit rate of the full screen: of about 300,000 compounds, about 2,300 (0.77%) were called active. Many of the other results were omitted from the sample, so actives are more common in it than they were. Values without a mark were called inactive.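 Rule for the calls: active = more than half of replicate wells show activity change below -50%, luminescence cut by over half; inconclusive = some wells, but at most half, below -50%; inactive = no replicate well below -50%.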

The assay is described as follows: blocking HSF1-driven luciferase expression – cell-based, NIH3T3, luminescence, primary screen (AID 2098).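 Note: luciferase reports HSF-1 transcriptional activity via heat shock element; 0% = median of DMSO wells and -100% = zero luminescence signal.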 Conditions: NIH3T3-HGL HSE-luciferase, MG132-induced, luminescence 8 h; active compounds read low; screened at 7.5 µM (by protocol).
In the case of `O=C(COC(=O)c1cccc(Cl)c1)Nc1ccc2[nH]c(=O)[nH]c2c1`, the activity change, negative = inhibition was -4.05%.
With `CC12CCC(=O)N1C(C(=O)NCCN1C(=O)S/C(=C\c3ccccc3F)C1=O)CS2` (stereo not given) the figure was -0.188%.
As for `O=C(CCCO)N/N=C/c1cc(Br)ccc1O`, the activity change, negative = inhibition was -13.7%.
In the case of `CC1CCCCC1NC(=O)c1cc(=O)[nH]c2ccccc12` (stereo not given), the activity change, negative = inhibition is -3.75%.
In the case of `Cc1ccc(-n2c(=O)cc(N3CCN(Cc4ccccc4)CC3)[nH]c2=O)cc1`, the activity change, negative = inhibition was -57.4% (active).
On to `O=C(CN1CCOCC1)Nc1cccc([N+](=O)[O-])c1`, for which the activity change, negative = inhibition was 6.69%.
With `COc1cc2c(cc1O)[C@H](Cc1ccc(Oc3cc(C[C@@H]4NCCc5cc(OC)c(O)cc54)ccc3O)cc1)NCC2`, the activity change, negative = inhibition was -2.77%.
For `Cc1ccc2nc(SCC(=O)N3CC(C)OC(C)C3)nc(=O)n2c1` (stereo not given), the activity change, negative = inhibition is 3.03%.
With `CC1CCN(CC(=O)Nc2nccs2)CC1`, the activity change, negative = inhibition was -53.5% (active).
In the case of `C=CCNc1ncnc2ccc(Br)cc12`, the activity change, negative = inhibition is -13.4%.
Regarding `O=C(NCC(=O)N1CCCC(C(F)(F)F)C1)c1ccccc1F` (stereo not given), the activity change, negative = inhibition was -2.16%.
Regarding `COc1ccc(NS(=O)(=O)c2ccc(C)c(C(=O)N(C)Cc3ccc(OC)cc3OC)c2)cc1`, the activity change, negative = inhibition was -0.123%.
On to `COC(=O)[C@@]12CCCN1[C@H](c1ccc(-c3ccc(F)cc3)c(OC)c1)[C@H]1C(=O)N(C)C(=O)[C@H]12`, for which the activity change, negative = inhibition was 20.6%.
Consider `COc1ccc(S(=O)(=O)NC(C)C(=O)Nc2cccc([N+](=O)[O-])c2)cc1` (stereo not given), for which the activity change, negative = inhibition was -3.53%.
Regarding `COc1cccc(CCNC(=O)COc2cccc3c2OC(C)(C)C3)c1`, the activity change, negative = inhibition was -0.825%.
With `C/C(=C/C(=O)N1CCN(C)CC1)C(=O)O`, the activity change, negative = inhibition is -83.7% (active).
In the case of `COC(=O)c1ccc(NS(=O)(=O)c2cc3c4c(c2)C(C)C(=O)N4CCC3)cc1` (stereo not given), the activity change, negative = inhibition is -0.43%.
`COc1ccc(C(=O)NNC(=O)c2cnccn2)cc1[N+](=O)[O-]`: the activity change, negative = inhibition is -85.3% (active).
Consider `Cc1ccc(-c2csc(NC(=O)C3=COCCO3)n2)cc1C`, for which the activity change, negative = inhibition was 14.3%.
In the case of `CCOC(=O)CSc1nnc(-c2ccncc2)o1`, the activity change, negative = inhibition is -9.32%.
Regarding `CCOc1ccc(NS(=O)(=O)c2ccc(C(=O)NC3CCN(Cc4ccccc4)CC3)cc2)cc1`, the activity change, negative = inhibition was -0.719%.
In the case of `CCN1CCN(C(c2cccnc2)c2cc(Cl)c3cccnc3c2O)CC1` (stereo not given), the activity change, negative = inhibition is -81.5% (active).
With `Cn1c(=O)c2ccccc2n(CC(=O)Nc2ccc3c(c2)OCCO3)c1=O`, the activity change, negative = inhibition was -3.8%.
As for `CCOc1ccc(OCc2ccc(C(=O)N(C)c3ccccc3)o2)cc1`, the activity change, negative = inhibition is 9.19%.
With `COC(=O)c1ccc(COC(=O)C2CCN(S(=O)(=O)c3c(Cl)cccc3Cl)CC2)o1` the figure was 5.96%.
